esBAF inh: Bmi1 luciferase reporter increase in mESCs, primary screen, esBAF inhibitor project, mouse ES cells, Bmi1 luciferase knock-in, single point. 24 h; 100% = twice the neutral-well signal. reporter increase, % at 12.5 µM. hit rate 2% among 350,000. AID 602393, 2012; in the data active = activation above about 40%; inconclusive = no clear call, values can overlap the other calls;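 note: 0% = median of the plate's neutral control wells and 100% = double that signal; a rise in the Bmi1 reporter signal indicates esBAF inhibition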
Wnt act: Wnt/beta-catenin pathway activators, primary screen, cell-based, plate reader, single point; Wnt/beta-catenin reporter cell assay, activator; activation, % at 9.35 µM; hit rate 1.2% among 300,000; in the data active = activation above about 30%, passing the limit was not always enough; inconclusive = no clear call, values can overlap the other calls;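 note: 0% = neutral control wells and 100% = positive control wells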
MITF TRPM1 HTS: activators of MITF-driven TRPM1 promoter reporter, primary screen, cell-based, SK-MEL-5, luciferase, single point; activation, % at 12.5 µM; SK-MEL-5 TRPM1-promoter luciferase, 24 h; % of positive control, neutral wells = 0; AID 588334, 2011; hit rate 0.75% among 300,000;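 active = mean activation of at least 80% with every replicate also reaching 80%; inconclusive = mean reaches 80% but some replicate falls short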;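 note: 0% = neutral control wells and 100% = parthenolide positive control wells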
GAA850 FXN act: FXN promoter activators, primary screen, cell-based, luciferase luminescence, HEK293 lucGAA850 | HEK293 lucGAA850 FXN promoter luciferase reporter, 24 h; percent of 10 µM SAHA response | activation, % at 6 µM | hit rate 0.56% among 360,000;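 active = activation above the average of all compounds screened plus 3 SD, cutoff fixed separately per campaign, cut at about 7.5% in these data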;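 note: 0% = DMSO wells and 100% = 10 µM SAHA wells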
GAA30 FXN cntr: GAA30 FXN promoter activators, confirmation, counter-screen for GAA850 frataxin promoter activator project, cell-based, luminescence, HEK293, lucGAA30, triplicate; shares compounds with GAA850 FXN act; HEK293 lucGAA30 FXN promoter luciferase, 24 h; DMSO = 0%, 5 µM ipriflavone = 100%; activation, % at 6 µM; hit rate 66% among 1,900; AID 588350, 2011;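 active = mean activation above the mean of solvent-only control wells plus 3 SD, cut at about 22% in these data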;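 note: counterscreen of GAA850 promoter hits where activity marks nonselective or luminescence artifacts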
GAA850 confirm: FXN GAA850 promoter activators in reporter cells, confirmation, cell-based, luminescence, HEK293 lucGAA850, triplicate. hit rate 86% among 1,900. activation, % at 6 µM. HEK293 lucGAA850 FXN promoter luciferase reporter, 24 h; 100% = activation by SAHA. shares compounds with GAA850 FXN act. AID 588351, 2011;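 active = mean activation above a set limit taken from the primary screen, cut at about 8% in these data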;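 note: 0% = DMSO wells and 100% = 10 µM SAHA wells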
Starred values were filed as active, the others as inactive; ? = inconclusive; / = not tested or not shown. Compounds with a hit are over-represented: about 2.8% of the library has one in this group of screens.

SMILES | esBAF inh | Wnt act | MITF TRPM1 HTS | GAA850 FXN act | GAA30 FXN cntr | GAA850 confirm
CO[C@H](CN(C)Cc1nccs1)[C@@H](C)CN([C@@H](C)CO)S(=O)(=O)c1ccc(C)cc1 | -2.5 | / | / | / | / | /
CC(=O)N(C1CC(C)C(C#N)(C#N)C1(C#N)C#N)N(C)C (configuration not stated) | / | 11.4 | -85.5 | 9.9* | -99.5 | -31.4
Cc1ccccc1S(=O)(=O)N1C[C@@H](O)COC[C@@H]2O[C@@H](CC(=O)NCc3ccccc3Cl)CC[C@H]21 | 2.7 | / | / | / | / | /
CCCOc1ccc(-c2nnn(CC(=O)N3CCC(C)CC3)n2)cc1 | 14.7 | / | 3.4 | -0.4 | / | /
Cc1ccc(S(=O)(=O)Nc2ccc3c(c2)C(=O)N([C@H](C)CO)C[C@H](C)[C@@H](CN(C)C)OCCCC[C@H](C)O3)cc1 | -5.0 | / | / | / | / | /
CCOC(=O)c1cnc(Nc2nc3ccccc3o2)nc1CSC(=S)N(CC)CC | / | 5.6 | -12.5 | 11.0* | 40.6* | 24.7*
CC[C@@]12C(=O)N(c3cccc(C)c3)C(=O)N1[C@H](c1ccc(OC)cc1)[C@@H]1C(=O)N(C(C)(C)C)C(=O)[C@@H]12 | -3.5 | / | -1.0 | 11.8* | 29.5* | 19.5*
Cc1cccc(CSc2cccc3cccnc23)c1 | 38.4 | / | / | 24.6* | -69.2 | -13.2
Cc1ccc(/C=N\Nc2cn[nH]c(=O)c2Cl)cc1 | 52.7* | -2.7 | 34.4 | 11.3* | 104.5* | 31.8*
N/C(=N\OC(=O)c1cccs1)c1ccccc1 | 18.4 | 14.5 | 19.0 | 7.7* | 99.0* | 28.4*
COc1cc(OC)c(-c2nn3c(C4CCCCC4)nnc3s2)cc1OC | 0.8 | -4.5 | 25.5 | 12.8* | -9.6 | 11.6*
Cc1nn2c(nc(N3CCCCC3)c3ccccc32)c1C=O | / | 0.6 | -12.5 | 9.5* | -2.8 | 12.0*
O=C(NCC[C@@H]1CC[C@@H](NS(=O)(=O)c2cccc(F)c2)[C@@H](CO)O1)Nc1cc(F)ccc1F | 6.7 | / | / | / | / | /
O=C(Nc1ccc2c(c1)OCCO2)c1cc2sccc2n1Cc1ccc(F)cc1 | 27.7 | 5.1 | 22.0 | -1.6 | / | /
CC(C)CC#Cc1cnc2c(c1)C(=O)N([C@H](C)CO)C[C@H](C)[C@H](CN(C)C(=O)c1ccccc1F)O2 | -0.6 | / | / | / | / | /
CCCC#Cc1cnc2c(c1)C(=O)N([C@@H](C)CO)C[C@@H](C)[C@H](CN(C)S(=O)(=O)c1cn(C)cn1)O2 | 4.5 | / | / | / | / | /
COCCNC(=O)C[C@@H]1CC[C@H]2[C@@H](COC[C@H](O)CN2S(=O)(=O)c2ccccc2F)O1 | -9.3 | / | / | / | / | /
CC[C@@]12C(=O)N(c3cccc(Cl)c3)C(=O)N1[C@H](c1ccc(Br)cc1)[C@@H]1C(=O)N(C(C)(C)C)C(=O)[C@@H]12 | -6.3 | -1.2 | 12.4 | 14.4* | 34.9* | 17.2*
COc1ccc(NC(=O)N[C@H]2C=C[C@@H](CC(=O)NC3CCCCC3)O[C@H]2CO)cc1 | 2.4 | / | / | / | / | /
O=C(COc1ccc2ccccc2c1)Nc1nc2ccccc2[nH]1 | -8.0 | / | -0.7 | 0.5 | / | /
CC(C)C[C@@]12C(=O)N(c3cccc(Cl)c3)C(=O)N1[C@H](c1ccc(Br)cc1)[C@@H]1C(=O)N(C(C)(C)C)C(=O)[C@@H]12 | -2.3 | -5.5 | 6.6 | 15.5* | 33.3* | 18.3*
COc1ccc(-c2csc(-c3cccnc3)n2)cc1C | 51.5* | 9.9 | 75.6 | 9.5* | 88.2* | 32.4*
COc1ccccc1NC(=O)N1C[C@@H](O)COC[C@H]2O[C@H](CC(=O)NCc3ccccc3)CC[C@@H]21 | -1.0 | / | / | / | / | /
O=C1c2ccccc2C(=O)N1CCOCCN1C(=O)c2ccccc2C1=O | -4.9 | / | -8.1 | 2.2 | / | /
COc1cccc2sc(N3CCN(C(=O)c4cccs4)CC3)nc12 | / | 0.5 | -1.8 | 1.9 | / | /
SMILES | esBAF inh | Wnt act | MITF TRPM1 HTS | GAA850 FXN act | GAA30 FXN cntr | GAA850 confirm
N/C(=N\OC(=O)c1cccs1)c1cccc(Br)c1 | 21.9 | 44.4* | 70.0 | 8.0* | 56.8* | 7.5
COc1ccc(OC)c2nc3c(C(=O)NCCN(C)C)cccc3nc12 | / | 6.4 | -72.7 | 14.8* | 3.5 | 78.9*
CN(C)C(=O)C[C@@H]1CC[C@@H](NS(=O)(=O)c2ccccc2)[C@@H](CO)O1 | -0.8 | / | / | / | / | /
COc1ccc([C@@H]2[C@@H]3C(=O)N(C(C)(C)C)C(=O)[C@@H]3[C@]3(CC(C)C)C(=O)N(c4cccc(Br)c4)C(=O)N23)cc1 | 8.6 | -6.9 | -1.5 | 16.7* | 26.5* | 14.4*
Cc1cccc(-c2nc(CN3CCCC(C(=O)NC4CCCC4)C3)c(C)o2)c1 (configuration not stated) | -4.8 | / | / | 8.0* | 10.2 | 5.9
O=c1oc2ccccc2cc1-c1nc2ccccc2o1 | -2.4 | 35.2* | 45.8 | 8.4* | 122.2* | 36.9*
C[C@@H]1CN([C@@H](C)CO)C(=O)c2cc(NC(=O)Cn3cnnn3)ccc2O[C@@H]1CN(C)Cc1ccncc1 | 0.6 | / | / | / | / | /
CC1CC(C)CN(CCCNC(=O)c2ccc3nc(N4CCOCC4)sc3c2)C1 (configuration not stated) | -0.8 | 0.0 | / | 0.4 | / | /
COc1ccc2oc(=O)c(-c3csc(Nc4ccc(O)cc4)n3)cc2c1 | / | -11.5 | 9.4 | 18.6* | 79.2* | 24.2*
O=C(Nc1ccc(Cl)cc1)C1CCCCN1S(=O)(=O)c1ccccc1 (configuration not stated) | 15.3 | -3.1 | / | 7.9* | 24.1* | 8.3*
Nc1cccn2c(-c3ccc(Cl)c(Cl)c3)cnc12 | / | -0.6 | 22.6 | 11.9* | 111.1* | 42.7*
S=C1c2ccccc2CN1c1ccccc1 | 29.0 | 8.6 | 47.0 | 5.1 | / | /
